Results from PubChem BioAssay (NCI).
About 83,000 compounds went through this panel and 20% of them were active in at least one assay; those are over-represented in the sample as a whole.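 Plates (96-well) were seeded with cells, treated with compound at one concentration, and incubated for 48 hours before percent growth was determined.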 A number with no mark means an inactive call. The source made the active and inactive calls. Rule for the calls: active = growth percent below 10; inactive = the rest.

Legend:
Assay in all cases: NCI-60 one-dose screen, 48 h (100 = growth as untreated, 0 = no growth, -100 = all killed)
Settings in all cases: 10 µM unless noted
NCI-H23 lung = system: NCI-H23 lung
NCI-H226 lung = system: NCI-H226 lung
NCI-H322M lung = system: NCI-H322M lung
HOP-62 NSCLC = system: HOP-62 NSCLC
NCI-H460 lung = system: NCI-H460 lung
HOP-92 NSCLC = system: HOP-92 NSCLC
NCI-H522 lung = system: NCI-H522 lung
A549/ATCC NSCLC = system: A549/ATCC NSCLC
786-0 renal = system: 786-0 renal
DU-145 prostate = system: DU-145 prostate
K-562 leukemia = system: K-562 leukemia
MALME-3M melanoma = system: MALME-3M melanoma
MDA-MB-231 breast = system: MDA-MB-231 breast
RXF 393 renal = system: RXF 393 renal
SF-268 CNS = system: SF-268 CNS
SF-295 CNS = system: SF-295 CNS
SF-539 CNS = system: SF-539 CNS
UACC-257 melanoma = system: UACC-257 melanoma
M14 melanoma = system: M14 melanoma

| SMILES | growth (NCI-H23 lung) | growth (NCI-H226 lung) | growth (NCI-H322M lung) | growth (HOP-62 NSCLC) | growth (NCI-H460 lung) | growth (HOP-92 NSCLC) | growth (NCI-H522 lung) | growth (A549/ATCC NSCLC) | growth (786-0 renal) | growth (DU-145 prostate) | growth (K-562 leukemia) | growth (MALME-3M melanoma) | growth (MDA-MB-231 breast) | growth (RXF 393 renal) | growth (SF-268 CNS) | growth (SF-295 CNS) | growth (SF-539 CNS) | growth (UACC-257 melanoma) | growth (M14 melanoma) |
| --- | --- | --- | --- | --- | --- | --- | --- | --- | --- | --- | --- | --- | --- | --- | --- | --- | --- | --- | --- |
| c1ccc2c(c1)ncn2-c1nc2ccccc2n2c1nc1ccccc12 | 67.1% | 78.4% | 62.9% | 50.1% | 52.1% | 88.5% | 81.6% | 81.7% | 98.3% | 89% | 82.9% | 128% | 80.7% | 88.8% | 94.3% | 90.2% | 79.8% | 104% | 91.1% |
| CCNCCNc1cc(-c2ccc(F)cc2)c(C#N)c2nc3ccccc3n12 | 77.8% | 93.1% | 66.3% | 75.6% | 3.07% (active) | 52.1% | 64.3% | 46% | 57.9% | 46.4% | -19.1% (active) | -60.1% (active) | 17.9% | 29.7% | 53.8% | 38.5% | -88.4% (active) | -76.8% (active) | -64.1% (active) |
| C=C1c2c(C)nn(-c3ccc(N)cc3)c2N(C)C23CC1C1(C)c4c(C)nn(-c5ccc(N)cc5)c4N(C)C(C)(CC12)C3 (configuration not stated) | 93.6% | 71.2% | 92.1% | 88.3% | 57.2% | 90.2% | 62.3% | 50.1% | 81.1% | 81.4% | 42.9% | 102% | 89.2% | 71.7% | 76.5% | 52.5% | 100% | 72.5% | 61.6% |
| O=C1NCC(=O)N(Cc2ccco2)[C@H]1Cc1ccccc1 | 100% | 89% | 112% | 81.6% | 103% | 88.7% | 88.2% | 102% | 95.1% | 110% | 107% | 110% | 89.1% | 117% | 102% | 96.5% | 97.9% | 86.9% | 98.2% |
| C[C@H]1[C@H](C)CC[C@]2(C(=O)N3CCN(C)CC3)CC[C@]3(C)C(=CC[C@@H]4[C@@]5(C)C/C(=C/c6cccnc6)C(=O)C(C)(C)[C@@H]5CC[C@]43C)[C@H]12 | -51.2% (active) | -57.2% (active) | -52.8% (active) | -95.9% (active) | -65.1% (active) | -81.7% (active) | -79.3% (active) | -73.7% (active) | -85% (active) | -81.5% (active) | -46.3% (active) | -87.3% (active) | -80.1% (active) | -94.4% (active) | -80.3% (active) | -84.6% (active) | -84.6% (active) | -65.3% (active) | -81.8% (active) |
| Cc1nn(Cc2ccccc2)cc1C(=O)Nc1sc2c(c1C(N)=O)CCC(=O)C2 | 12.6% | 71.9% | 96.2% | 84.6% | 86% | 31.2% | -3.17% (active) | 84.7% | 70.1% | 67.6% | 10.5% | 27.6% | 25% | 31.4% | 20.5% | 79.7% | 9.16% (active) | 70.7% | 16.7% |
| CC(c1ccc(-n2cccn2)cc1)c1cnc(N2CCc3ccc(C(N)=O)cc3C2)s1 (configuration not stated) | 59% | 43.6% | 86.8% | 82.2% | 74.5% | 71% | 41% | 65.8% | 65.8% | 88.2% | 30.4% | 72.4% | 72.5% | 82.2% | 86% | 52.3% | 70.7% | 48.7% | 45.6% |
| CCn1c(Sc2nnc(NC(C)=O)s2)nc2c1c(=O)n(C)c(=O)n2C | 82.2% | 93.9% | 96.5% | 99.4% | 103% | 77.6% | 93.5% | 98.7% | 99.6% | 99.2% | 95.6% | 99.1% | 96% | 91.2% | 90.8% | 98% | 92.5% | 103% | 91.4% |
